Data as given in PubChem BioAssay (Tox21).
Several values for one entry are separate records, joined by “and”; a condition that tells them apart may be missing. Equal values may be shown once. Records with an inconclusive call do not appear. Entries that show only a call come without a potency. More than one record can exist for a structure, and the calls need not agree. Activity calls are given as the source filed them. Unless noted, calls come from the whole dose curve; as a rule, active = well fitted curve in the direction sought with a large enough effect in the repeat runs; inconclusive = weak or mixed curves; inactive = no such curve, though single readings can be large; an effect the other way counts as inactive or inconclusive.

tested on: not listed separately; assay: qHTS assay to identify small molecule antagonists of the androgen receptor (AR) signaling pathway - cell viability counter screen (AID 743033; note: nearly all actives have a fitted effect of over 45% in size; note: potency is the fitted concentration of half-maximal effect); conditions: AR-bla HEK293 viability, CellTiter-Glo luminescence, 16 h; series mostly up to 58.5 µM

| Structure (SMILES) | Potency |
| --- | --- |
| CCCC[P+](C)(CCCC)CCCC | inactive |
| C=CC(=O)Nc1cc2c(Nc3ccc(F)c(Cl)c3)ncnc2cc1OCCCN1CCOCC1 | inactive |
| O=S(=O)(O)c1ccccc1/C=C/c1ccc(-c2ccc(/C=C/c3ccccc3S(=O)(=O)O)cc2)cc1 | inactive |
| CC(C)(C)C1CCC(=O)CC1 | inactive |
| CCc1ccc(Br)cc1 | inactive |
| CCCCC(CC)COC(=O)CCCCC(=O)OCc1ccccc1 (stereo not given) | inactive |
| CN1CCN2c3ccccc3Cc3ccccc3C2C1 (stereo not given) | inactive |
| O=[N+]([O-])c1ccc(O)cc1C(F)(F)F | 27.5 µM (active) |
| CCN(CC)C(=O)c1cc(S(=O)(=O)Cc2ccccc2)c(N2CCC(c3ccccc3)CC2)cc1N(CC)CCN(C)C | 15.3 µM (active) |
| Oc1ccccc1O | inactive |
| CCCCCC/C=C\CCCCCCCC(=O)O | inactive |
| C=CC(=O)OCCOC(=O)C=C | inactive |
| CCCCN(CCCC)CC(O)c1cc(Cl)cc2c1-c1ccc(Cl)cc1/C2=C/c1ccc(Cl)cc1 (stereo not given) | inactive |
| NC(=O)c1cccc([N+](=O)[O-])c1 | inactive |
| O=c1c(O)c(-c2ccc(O)cc2O)oc2cc(O)cc(O)c12 | inactive |
| Oc1c(I)cc(Cl)c2cccnc12 | inactive and 17.3 µM (active) |

| Structure (SMILES) | Potency |
| --- | --- |
| Cc1cccc2cccnc12 | inactive |
| c1ccsc1 | inactive |
| O=C(O)[C@H](O)[C@@H](O)[C@H](O[C@@H]1O[C@H](CO)[C@H](O)[C@H](O)[C@H]1O)[C@H](O)CO | inactive |
| COC1=C(OC)C(=O)C(CCCCCCCCCCO)=C(C)C1=O | inactive |
| [Cl][Pt-2]([Cl])([Cl])[Cl] | inactive |
| CC(C)(C)c1ccc(C(O)CCCN2CCC(C(O)(c3ccccc3)c3ccccc3)CC2)cc1 (stereo not given) | inactive |
| CCCCC(CC)CN1CN(CC(CC)CCCC)CC(C)(N)C1 (stereo not given) | inactive |
| COc1ccc(-c2coc3cc(O)ccc3c2=O)cc1 | inactive |
| CCO[C@@H]1O[C@H](C(COCc2ccccc2)OCc2ccccc2)[C@H](OCc2ccccc2)[C@H]1O (stereo not given in full) | inactive |
| Cc1c2ccccc2c(C)c2c1ccc1ccccc12 | 48.5 µM (active) and 24.5 µM (active) |
| C=Cc1ccccc1C=C | inactive |
| CC/C=C\CCCCCO | inactive |
| S=c1nccc[nH]1 | inactive |
| O=C1c2ccccc2C(=O)N1SC1CCCCC1 | 38.9 µM (active) and 49 µM (active) |
| COC(=O)c1ccccc1C | inactive |
| COc1cc(S(=O)(=O)O)c(C)cc1N=Nc1c(O)ccc2cc(S(=O)(=O)O)ccc12 | inactive |

target: Androgen receptor (Homo sapiens) (UniProt P10275); assay: qHTS assay to identify small molecule antagonists of the androgen receptor (AR) signaling pathway (AID 743035; active = well fitted inhibition curve with a large enough effect in the signal ratio in the repeat runs, not every such curve was filed as active; the % refers to the signal ratio; note: potency is the fitted concentration of half-maximal effect); conditions: HEK293 AR-UAS-bla, R1881-stimulated, beta-lactamase FRET, 16 h; series mostly up to 58.5 µM
Sequence (P10275 whole entry, looked up): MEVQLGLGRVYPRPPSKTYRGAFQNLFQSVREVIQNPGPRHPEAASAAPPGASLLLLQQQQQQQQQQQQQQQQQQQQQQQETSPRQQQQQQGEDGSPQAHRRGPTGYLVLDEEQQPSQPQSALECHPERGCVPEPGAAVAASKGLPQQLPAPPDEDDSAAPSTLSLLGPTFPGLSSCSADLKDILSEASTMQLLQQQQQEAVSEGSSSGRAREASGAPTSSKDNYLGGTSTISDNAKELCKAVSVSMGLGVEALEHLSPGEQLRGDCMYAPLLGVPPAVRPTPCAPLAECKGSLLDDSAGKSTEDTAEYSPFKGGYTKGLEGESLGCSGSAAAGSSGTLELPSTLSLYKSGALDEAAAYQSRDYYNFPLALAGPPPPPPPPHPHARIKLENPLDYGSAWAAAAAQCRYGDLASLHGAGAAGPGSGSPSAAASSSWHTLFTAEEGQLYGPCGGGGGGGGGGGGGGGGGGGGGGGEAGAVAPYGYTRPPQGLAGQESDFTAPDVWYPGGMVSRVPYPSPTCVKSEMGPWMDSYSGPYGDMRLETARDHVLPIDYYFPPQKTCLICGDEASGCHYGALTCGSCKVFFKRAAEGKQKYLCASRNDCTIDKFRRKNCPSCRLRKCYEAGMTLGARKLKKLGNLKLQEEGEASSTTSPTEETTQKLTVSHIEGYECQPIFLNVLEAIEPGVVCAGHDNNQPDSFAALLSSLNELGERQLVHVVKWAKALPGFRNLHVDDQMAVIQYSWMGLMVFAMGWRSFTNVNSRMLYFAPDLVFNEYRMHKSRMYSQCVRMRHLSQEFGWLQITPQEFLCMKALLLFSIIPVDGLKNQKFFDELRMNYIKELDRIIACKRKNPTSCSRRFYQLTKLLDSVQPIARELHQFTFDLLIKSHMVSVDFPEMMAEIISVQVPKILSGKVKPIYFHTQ
Outline: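 HEK293 cells stably carrying a UAS-driven beta-lactamase reporter (AR-UAS-bla GripTite) were plated for 4 h at 37C, then given compound and the agonist R1881 and incubated 16 h. Reporter activity was read by LiveBLAzer B/G FRET fluorescence after 2 h at room temperature.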

| Structure (SMILES) | Potency |
| --- | --- |
| C=CC(=O)OCCOC(=O)C=C | inactive |
| NC(=O)c1cccc([N+](=O)[O-])c1 | inactive |
| Oc1c(I)cc(Cl)c2cccnc12 | inactive |
| c1ccsc1 | inactive |
| COC1=C(OC)C(=O)C(CCCCCCCCCCO)=C(C)C1=O | 16.9 µM (active) |
| CCN(CC)c1ccc2c(-c3ccc(S(=O)(=O)O)cc3S(=O)(=O)[O-])c3ccc(=[N+](CC)CC)cc-3oc2c1 | inactive |
| CCCCC(CC)CN1CN(CC(CC)CCCC)CC(C)(N)C1 (stereo not given) | inactive |

target: Androgen receptor (Homo sapiens) (UniProt P10275); assay: qHTS assay to identify small molecule agonists of the androgen receptor (AR) signaling pathway (AID 743036; active = well fitted activation curve with a large enough effect in the signal ratio in the repeat runs, with a control signal flat, not every such curve was filed as active; the % refers to the signal ratio; note: potency is the fitted concentration of half-maximal effect); conditions: HEK293 AR-UAS-bla GripTite, beta-lactamase FRET ratio, 16 h; series mostly up to 62.4 µM
Outline: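 Screening used 2,000 AR-bla HEK293 cells per well, treated 16 h at 37C with test compounds in DMSO alongside positive and DMSO-only controls; beta-lactamase activity was then read by LiveBLAzer B/G FRET fluorescence after 2 h at room temperature.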

| Structure (SMILES) | Potency |
| --- | --- |
| Oc1c(I)cc(Cl)c2cccnc12 | inactive |
| c1ccsc1 | 5.9 µM (active) |
| CCN(CC)c1ccc2c(-c3ccc(S(=O)(=O)O)cc3S(=O)(=O)[O-])c3ccc(=[N+](CC)CC)cc-3oc2c1 | inactive |
| CCCCC(CC)CN1CN(CC(CC)CCCC)CC(C)(N)C1 (stereo not given) | inactive |

target: Androgen receptor (Homo sapiens) (UniProt P10275); assay: qHTS assay to identify small molecule agonists of the androgen receptor (AR) signaling pathway using the MDA cell line (AID 743040; note: nearly all actives have a fitted effect of over 20% in size); conditions: MDA-kb2 AR-luc cells, MMTV luciferase, 16 h, stronger effect = higher value; series mostly up to 70.3 µM
Outline: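 Cells plated, 5 h at 37C/0% CO2; compound or DMSO pinned; 16 h at 37C; ONE-Glo added; luminescence measured after 30 min at room temperature. Reporter line: MDA-kb2 with MMTV-luciferase responsive to AR and GR.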

| Structure (SMILES) | outcome |
| --- | --- |
| C=CC(=O)Nc1cc2c(Nc3ccc(F)c(Cl)c3)ncnc2cc1OCCCN1CCOCC1 | inactive |
| CN1CCN2c3ccccc3Cc3ccccc3C2C1 (stereo not given) | inactive |
| C=CC(=O)OCCOC(=O)C=C | inactive |
| NC(=O)c1cccc([N+](=O)[O-])c1 | inactive |
| Oc1c(I)cc(Cl)c2cccnc12 | inactive |
| COC1=C(OC)C(=O)C(CCCCCCCCCCO)=C(C)C1=O | inactive |
| CCN(CC)c1ccc2c(-c3ccc(S(=O)(=O)O)cc3S(=O)(=O)[O-])c3ccc(=[N+](CC)CC)cc-3oc2c1 | inactive |
| CCCCC(CC)CN1CN(CC(CC)CCCC)CC(C)(N)C1 (stereo not given) | inactive |
| Cc1c2ccccc2c(C)c2c1ccc1ccccc12 | inactive |

tested on: not listed separately; assay: qHTS assay to identify small molecule antagonists of the androgen receptor (AR) signaling pathway using the MDA cell line - cell viability counter screen (AID 743041; note: nearly all actives have a fitted effect of over 45% in size; note: potency is the fitted concentration of half-maximal effect); conditions: MDA-kb2 viability, CellTiter-Fluor, 16 h, cells co-treated with R1881 androgen agonist; series mostly up to 70.3 µM
Outline: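 Cells were plated at 3,000 per well and left 5 h. Compounds in DMSO were then pinned in, followed by R1881. After 16 h at 37C, CellTiter-Fluor fluorescence gave viability.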

| Structure (SMILES) | Potency |
| --- | --- |
| CCCC[P+](C)(CCCC)CCCC | inactive |
| O=S(=O)(O)c1ccccc1/C=C/c1ccc(-c2ccc(/C=C/c3ccccc3S(=O)(=O)O)cc2)cc1 | inactive |
| CCc1ccc(Br)cc1 | inactive |
| CCCCC(CC)COC(=O)CCCCC(=O)OCc1ccccc1 (stereo not given) | inactive |
| O=[N+]([O-])c1ccc(O)cc1C(F)(F)F | 61.1 µM (active) |
| Oc1ccccc1O | inactive |
| C=CC(=O)OCCOC(=O)C=C | inactive |
| NC(=O)c1cccc([N+](=O)[O-])c1 | inactive |
| O=c1c(O)c(-c2ccc(O)cc2O)oc2cc(O)cc(O)c12 | inactive |
| Cc1cccc2cccnc12 | inactive |
| c1ccsc1 | inactive |
| O=C(O)[C@H](O)[C@@H](O)[C@H](O[C@@H]1O[C@H](CO)[C@H](O)[C@H](O)[C@H]1O)[C@H](O)CO | inactive |
| CC1(C)CCC[C@]2(C)[C@H]3CC(=O)O[C@]3(C)CC[C@@H]12 | inactive |
| COC1=C(OC)C(=O)C(CCCCCCCCCCO)=C(C)C1=O | inactive |
| [Cl][Pt-2]([Cl])([Cl])[Cl] | inactive |
| CC(C)(C)c1ccc(C(O)CCCN2CCC(C(O)(c3ccccc3)c3ccccc3)CC2)cc1 (stereo not given) | inactive |
| CCN(CC)c1ccc2c(-c3ccc(S(=O)(=O)O)cc3S(=O)(=O)[O-])c3ccc(=[N+](CC)CC)cc-3oc2c1 | 11.2 µM (active) |
| COc1ccc(-c2coc3cc(O)ccc3c2=O)cc1 | inactive |
| Cc1c2ccccc2c(C)c2c1ccc1ccccc12 | 61.1 µM (active) |
| CCCCCC(C)OC(=O)COc1ccc(Cl)c2cccnc12 (stereo not given) | inactive |
| CC/C=C\CCCCCO | inactive |
| S=c1nccc[nH]1 | inactive |
| COC(=O)c1ccccc1C | inactive |
